Here are results for 15 compounds from PubChem BioAssay AID488900 (National Center for Advancing Translational Sciences (NCATS), 2010).

Records with an inconclusive call do not appear. Values without a mark were called inactive. The source made the active and inactive calls. The call rests on the fitted dose curve; in most records, active means well fitted curve in the direction sought with a large enough effect; inconclusive means small, poorly fitted or top-dose-only effect, or effect the other way, or another doubt; inactive means no such curve, though single readings can be large or run the other way.

The nature of this test: Secondary Assay for lipid storage modulators: Hela cell LDSA assay for probe SAR. As to conditions: HeLa lipid droplet accumulation, BODIPY 493/503 cytometry, oleate-fed; series mostly up to 46.1 µM; activity change, negative = less lipid storage: at the top concentration. The source says: NIH Molecular Libraries Probe Production Centers Network [MLPCN] NIH Chemical Genomics Center [NCGC] MLPCN Grant: 1 R03 MH085686-01 Assay Submitter (PI): Beller, Mathias; Max-Planck-Institut fur Biophysikalische Chemie NCGC Assay Overview: Storing lipids as a reservoir for energy or the anabolism of elementary metabolites is a common feature of probably all cells and is conserved from bacteria to humans. The universal cellular lipid storage organelle is the so-called lipid storage droplet (LD). Although ubiquitous, LDs share a simple structure composed of a hydrophobic core that harbors the storage lipids, which is shielded by a droplet-specific phospholipid monolayer to which proteins are attached. The current model of LD biogenesis involves an incorporation of the lipid core into the membrane leaflets of the endoplasmic reticulum (ER) followed by a subsequent budding-like maturation of a LD, which ultimately pinches off. Once released, LD volume can increase by localized lipogenesis or fusion of existing droplet. Storage lipids are re-mobilized enzymatically by lipase activity. Lipase regulation in the adipocyte is heavily studied and involves multiple components including catecholamine signaling, the LD-associated proteins Perilipin and comparative gene identification (CGI-58) and at least two lipases named hormone sensitive lipase (HSL) and adipocyte triglyceride lipase (ATGL). LD regulation outside of the adipocyte is poorly understood and only few components are known. However, there is an urgent need to learn more about ectopic fat depots as mislocalized storage of lipids, for example in the liver or muscle, is an eminent health problem associated with insulin resistance or the metabolic syndrome.
NCGC Assay Protocol Summary: The assay was performed with Hela cells, using an oleic acid feeding protocol similar to the S3 assay. We dispensed 4 uL of cells to give 700 cells/well into Greiner bio-one 1,536-well plates (black walled, clear bottom). Triacsin C (Sigma-Aldrich T-4540), an inhibitor of long-chain fatty acyl CoA synthetase that blocks synthesis of triglycerides, was used as a positive control for lipid under-storage using a final concentration of 20 uM. The orexin antagonist, SB408124 - previously identified to stimulate lipid over-storage, was used as a positive control for lipid over-storage using a final concentration of 20 uM. A total of 23 nL of compound solution of different concentrations were transferred to the assay plates using a Kalypsys pin tool equipped with a 1,536-pin array containing 10-nL slotted pins (FP1S10, 0.457-mm diameter, 50.8 mm long; V&P Scientific). One microliter of oleic acid was added (400 uM final concentration), and the plate was lidded with stainless steel rubber gasket lined lids containing pinholes. After 18-24 h incubation at […] and 95% humidity, 4 uL of the dyes BODIPY 493/503 (Molecular Probes) and the Cell Tracker Red CMTPX dye (Molecular Probes) were added to the wells to stain lipid droplets and enumerate cell number, respectively. Fluorescence was detected by excitation of the fluorophores with a 488-nm laser on an Acumen Explorer (TTP Lab Tech). The total intensity in channel 2 (500-530 nm) reflected lipid droplet accumulation. Cells were detected using channel 3 (575-640 nm) with 5-um width and 100-um depth filters. The ratio of the number of objects in PMT channel 2 over the number of objects in PMT channel 3 was also calculated. Percent activity was computed relative to an internal control (100% inhibited lipid droplet deposition due to the presence of 20 uM Triacsin C), which was added to 32 wells/plate.
Take `COc1ccc(CCNC(=O)c2cc3sccc3n2Cc2ccccc2)cc1OC`: the “activity change, negative = less lipid storage” value (“activity change” for short) was 0%. Still for that read-out and setting: the same measure for `O=C(Cc1ccccc1)NC1CCCc2c1cnn2-c1ccc(F)cc1F` (stereo not given): -75%; for `COc1ccc(-c2cnc(SCC(=O)Nc3nccs3)n2Cc2ccccc2)cc1`: 0%.

For the compound `O=C(NC1CCCc2c1cnn2-c1cc(F)cc(F)c1)c1cccc2nccnc12` (stereo not given), the Potency was 8.65 µM (active). Turning to `O=C(NC1CCCCC1)NC1(C(=O)N2CCCC2)CCCCC1`, the “activity change” value was 0%.

Turning to `CN(C)CC(=O)NC1CCCc2c1cnn2-c1ccc(F)cc1F` (stereo not given), the “activity change” value was 21%. Consider `O=C(NC1CCCc2c1cnn2-c1ccc(F)cc1F)c1ccccc1` (stereo not given), for which the “activity change” value was -2.47%. On the same count and under the same terms, the figure for `Cc1ccc(-c2cnc(SCC(=O)Nc3nc(C)cs3)n2Cc2ccco2)cc1` is 0%. For `CCOc1ccc(CCNC(=O)c2cc3sc(CC)cc3n2C)cc1OCC`, the Potency was 0.217 µM (active). For the compound `O=C(NC1CCCc2c1cnn2-c1ccc(F)cc1F)c1ccn[nH]1` (stereo not given), the “activity change” value is 24.7%. On to `COc1ccc(-c2cnc(SCC(=O)Nc3nc(C)cs3)n2Cc2ccco2)cc1`, for which the “activity change” value was 0% [at 30.7 µM].

Regarding `CCOC(=O)C1CCN(C(=O)C2(NC(=O)NCc3ccccc3)CCCCC2)CC1`, the “activity change” value is 41.3%. In the case of `CCOc1ccc(CCNC(=O)c2cc3sccc3[nH]2)cc1OCC`, the “activity change” value is 8.64%. In the case of `O=C(NC1CCCc2c1cnn2-c1ccc(F)cc1F)C1CCCCN1` (stereo not given), the “activity change” value was -20.7%. As for `COc1ccc(CCNC(=O)c2cc3sccc3n2Cc2ccc(Cl)cc2)cc1OC`, the “activity change” value was 0% [at 30.7 µM].
